A short description of test [1]: qHTS assay for small molecule agonists of the antioxidant response element (ARE) signaling pathway (AID 651741; active = well fitted activation curve with a large enough effect in the signal ratio; the % refers to the signal ratio; note: potency is the fitted concentration of half-maximal effect; for activation: % of control where 0% means no effect). The procedure, abridged: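 ARE-bla HepG2 cells (beta-lactamase reporter under ARE control) were plated at 2,000 cells/well, preincubated 5 h at 37 C/5% CO2, then treated with DMSO-dissolved compounds for 16 h at 37 C; LiveBLAzer B/G FRET substrate added, fluorescence read after 2 h at room temperature.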
A general note: Quantitative high-throughput screening tests each substance at several concentrations.

Test [2] addresses Tumor necrosis factor (Homo sapiens) (UniProt P01375). In words: qHTS assay to identify small molecules that stimulate Tumor Necrosis Factor-alpha (TNF-alpha) secretion (AID 651757; active = well fitted curve in the direction sought with a large enough effect in the signal ratio; the % refers to the signal ratio; note: 0% is about no effect). Summed up: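 THP-1 cells were exposed to compounds for 17 hrs at 37 C, after which secreted TNF-alpha was measured by homogeneous HTRF (TR-FRET) using cryptate- and XL665-labeled anti-TNF-alpha antibodies, read after 3 hr at room temperature.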

Test [3] is described as follows: qHTS assay for environmental chemicals that activate the Aryl hydrocarbon Receptor (AhR) signaling pathway (AID 651777). Note: % of control where 0% means no effect; nearly all actives have a fitted effect of over 15% in size. To be noted: 1A2-DRE human hepatoma cells, luciferase, 24 h; activation: stronger effect = higher value. Summed up: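 Luminescence (One-Glo, 30 min, room temperature) reports AhR-driven luciferase in stably transfected human hepatoma cells bearing DRE and CYP1A2 promoter. Cells (1,200/well) were treated with compound for 24 hr at 37 C in qHTS format.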

Test [4] has as its target Peroxisome proliferator-activated receptor alpha (Homo sapiens) (UniProt Q07869). In words: qHTS assay for small molecule agonists of the peroxisome proliferator-activated receptor alpha (PPARalpha) signaling pathway (AID 651778). Note: % of control where 0% means no effect. To be noted: PathHunter PPARalpha complementation, chemiluminescence, 6 h; stronger effect = higher value. The procedure, abridged: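 Cells plated at 2,000/well and held overnight at 37 C, 5% CO2, then compound added by pin tool for 6 hr; after PathHunter detection reagent and 60 min at room temperature, chemiluminescence from enzyme complementation was read.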

The target of test [5] is Nuclear receptor ROR-gamma (Homo sapiens) (UniProt P51449). In words: qHTS assay for small molecule antagonists of the retinoid-related orphan receptor gamma (ROR-gamma) signaling pathway (AID 651802). Note: nearly all actives have a fitted effect of over 60% in size. Note: potency is the fitted concentration of half-maximal effect. Summed up:
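CHO cells carrying TET-inducible ROR-gamma and an ROR response element–luciferase reporter were exposed to compound, then induced with doxycycline. After 16hr at 37C, luminescence was read; lower signal indicates antagonism.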

The nature of test [6]: qHTS assay for small molecule disruptors of the mitochondrial membrane potential - 5 hr assay (AID 651755; calls by dose curve; note: nearly all actives have a fitted effect of over 40% in size; note: potency is the fitted concentration of half-maximal effect). The procedure, abridged:
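HepG2 cells, attached overnight at 37C, were exposed to compound or DMSO for 5 hr at 37C, 5% CO2. Mito-MPS dye was then added for 30 min, and fluorescence read at 490/535 nm (monomers) and 540/590 nm (aggregates).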

Test [7] in a line: qHTS assay for small molecule activators of the nuclear factor-kappa B (NF-kB) signaling pathway (AID 651749; active = well fitted activation curve with a large enough effect in the signal ratio; the % refers to the signal ratio; note: series mostly up to about 77 µM; % of control where 0% means no effect). The conditions noted are these: NF-kB-bla ME-180 cells, beta-lactamase FRET ratio, 16 h; stronger effect = higher value. Summed up:
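ME-180 cells stably carrying a beta-lactamase reporter under an NF-kB response element were exposed to compound or DMSO vehicle for 16 hr at 37C, 5% CO2. Pathway activation was read by FRET, since reporter expression disrupts FRET.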

Test [8] is described as follows: qHTS assay to identify small molecules that stimulate interleukin-8 (IL-8) secretion (AID 651758; active = well fitted activation curve with a large enough effect in the signal ratio; the % refers to the signal ratio; note: 0% is about no effect). Summed up:
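THP-1, 2000 cells/well; cpd 16 h, 37 C; add cryptate + XL665 anti-IL-8 Abs; RT 1-3 h; TR-FRET read.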

Values joined by “and” are separate entries in the source; they are usually repeats but may differ in a detail not shown here. Equal entries are not always repeated. Unmarked numbers belong to inactive results. Inconclusive results are not listed. Active and inactive are the calls of the source. Unless noted, calls come from the whole dose curve; as a rule, active = well fitted curve in the direction sought with a large enough effect; inconclusive = small, poorly fitted or top-dose-only effect, or another doubt; inactive = no such curve, though single readings can be large; an effect the other way counts as inactive or inconclusive.

Sequence of Peroxisome proliferator-activated receptor alpha (Homo sapiens) (Q07869 whole entry, looked up): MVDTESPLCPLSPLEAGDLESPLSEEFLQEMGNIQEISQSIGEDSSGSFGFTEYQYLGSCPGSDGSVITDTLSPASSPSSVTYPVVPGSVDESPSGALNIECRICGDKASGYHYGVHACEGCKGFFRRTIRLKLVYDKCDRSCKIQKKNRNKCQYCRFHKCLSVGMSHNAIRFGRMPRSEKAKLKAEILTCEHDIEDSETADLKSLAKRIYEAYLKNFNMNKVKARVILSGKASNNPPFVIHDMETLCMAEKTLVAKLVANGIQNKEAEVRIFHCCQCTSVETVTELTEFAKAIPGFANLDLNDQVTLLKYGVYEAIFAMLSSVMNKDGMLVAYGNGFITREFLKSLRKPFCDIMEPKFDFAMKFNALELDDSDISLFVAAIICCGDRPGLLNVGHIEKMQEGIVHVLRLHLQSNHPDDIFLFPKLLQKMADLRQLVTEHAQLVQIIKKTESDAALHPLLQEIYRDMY
Sequence of Tumor necrosis factor (Homo sapiens) (P01375 whole entry, looked up): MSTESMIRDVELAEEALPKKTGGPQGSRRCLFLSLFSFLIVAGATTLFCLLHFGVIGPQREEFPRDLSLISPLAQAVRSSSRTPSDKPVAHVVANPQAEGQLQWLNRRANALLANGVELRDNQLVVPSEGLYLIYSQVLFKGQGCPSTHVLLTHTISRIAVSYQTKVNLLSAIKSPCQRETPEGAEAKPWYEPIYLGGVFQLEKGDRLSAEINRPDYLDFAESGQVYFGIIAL
Sequence of Nuclear receptor ROR-gamma (Homo sapiens) (P51449 whole entry, looked up): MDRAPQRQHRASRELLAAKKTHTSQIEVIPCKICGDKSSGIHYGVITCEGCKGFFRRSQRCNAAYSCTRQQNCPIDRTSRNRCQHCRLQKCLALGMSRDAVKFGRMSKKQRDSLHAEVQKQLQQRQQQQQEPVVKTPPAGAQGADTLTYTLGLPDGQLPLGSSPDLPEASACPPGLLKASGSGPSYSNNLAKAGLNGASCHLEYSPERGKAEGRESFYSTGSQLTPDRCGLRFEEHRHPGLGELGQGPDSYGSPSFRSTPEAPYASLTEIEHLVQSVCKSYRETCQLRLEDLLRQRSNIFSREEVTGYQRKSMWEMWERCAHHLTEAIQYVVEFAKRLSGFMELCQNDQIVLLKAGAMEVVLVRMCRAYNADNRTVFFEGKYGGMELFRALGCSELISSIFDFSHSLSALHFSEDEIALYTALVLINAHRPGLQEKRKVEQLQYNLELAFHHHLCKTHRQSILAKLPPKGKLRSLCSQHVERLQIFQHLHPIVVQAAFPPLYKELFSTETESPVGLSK

As to `O=C(Oc1ccccc1)c1ccccc1O`, the Potency result in test [1] and in test [5] was “inactive” in each case. The result in test [2] was inactive. The activation in test [3] was -0.0038% and 1.61%. For the same compound, the max response in test [4] is 7.82% and -2.96%.
In the case of `Cc1ncc(CO)c(CO)c1O`, in test [1], the Potency entry was “inactive”. Besides, in test [3], the activation was -1.88%. Moreover, the max response in test [4] is -1.89%.
For `Nc1c2ccccc2nc2ccccc12`, the Potency was 10.6 µM (active) in test [1] and 15 µM (active) in test [6]. For the same compound, the max response in test [4] is -4.95%.
Take `OCCOCCN1CCN(C(c2ccccc2)c2ccc(Cl)cc2)CC1` (stereo unspecified): the Potency result in test [1] is “inactive”. In addition, the max response in test [4] is -2.06%.
Regarding `Cc1cc(C(C)(C)C)c(O)c(C(C)(C)C)c1`, in test [1], the Potency entry was “inactive”. In addition, the activation in test [7] is -0.477%; in test [3] it was 0.771% and -0.0452%. For the same compound, in test [2], the outcome was inactive. Also, the max response in test [4] is 0.589%.
For `CCCCCCCCCCCC[N+](C)(C)Cc1ccccc1`, the activation was 3.11% in test [7] and -1.52% in test [3]. The max response in test [4] was 8.99%.
As to `O=C(Nc1ccc(Cl)cc1)Nc1ccc(Cl)c(Cl)c1`, the activation in test [7] is 6.88%. In addition, in test [4], the max response was -0.555%.
As to `C1=CC2C3C=CC(C3)C2C1` (stereo unspecified), the Potency result in test [1] and in test [5] was “inactive” in each case. Also, the activation in test [7] is -1.05%; in test [3], 0.971%. Further, in test [2], the compound was called inactive. For the same compound, in test [4], the max response was -3.12%.
Consider `Brc1ccccc1-c1ccccc1`, for which the Potency entry in test [1] and in test [6] was “inactive” in each case. Further, the activation in test [7] was -0.27%. Also, the call in test [2] and in test [8] was inactive. The max response in test [4] was -0.0593%.
As to `CC(C)(C)c1ccc(O)c(O)c1`, the Potency in test [1] is 37.6 µM (active) and 48.6 µM (active); in test [5], 59.6 µM (active). Moreover, the activation was -0.887% and -1.66% in test [7]; 7.39% and 2.07% in test [3]. In test [2], the outcome was inactive. Further, in test [4], the max response was 11.7% and 0.802%.

Source of the values: PubChem BioAssay (NCATS).
